Laboratory results taken from ChEMBL document CHEMBL3988442, “University of Dundee, Small-Polar-MMV Screening Library” (2021).

Assays:
[1] = target: T1, Aspartate--tRNA(Asp/Asn) ligase (Mycobacterium tuberculosis (strain ATCC 25618 / H37Rv)) (UniProt P9WFW3); test: Assay for Asp RNA synthetase-1 from Mycobacterium tuberculosis; type: functional; design: scale not given: direction of the effect not stated beside the values; settings: 30 µM; note: in the data most compounds retested in dose-response had high values
T1 sequence (whole entry): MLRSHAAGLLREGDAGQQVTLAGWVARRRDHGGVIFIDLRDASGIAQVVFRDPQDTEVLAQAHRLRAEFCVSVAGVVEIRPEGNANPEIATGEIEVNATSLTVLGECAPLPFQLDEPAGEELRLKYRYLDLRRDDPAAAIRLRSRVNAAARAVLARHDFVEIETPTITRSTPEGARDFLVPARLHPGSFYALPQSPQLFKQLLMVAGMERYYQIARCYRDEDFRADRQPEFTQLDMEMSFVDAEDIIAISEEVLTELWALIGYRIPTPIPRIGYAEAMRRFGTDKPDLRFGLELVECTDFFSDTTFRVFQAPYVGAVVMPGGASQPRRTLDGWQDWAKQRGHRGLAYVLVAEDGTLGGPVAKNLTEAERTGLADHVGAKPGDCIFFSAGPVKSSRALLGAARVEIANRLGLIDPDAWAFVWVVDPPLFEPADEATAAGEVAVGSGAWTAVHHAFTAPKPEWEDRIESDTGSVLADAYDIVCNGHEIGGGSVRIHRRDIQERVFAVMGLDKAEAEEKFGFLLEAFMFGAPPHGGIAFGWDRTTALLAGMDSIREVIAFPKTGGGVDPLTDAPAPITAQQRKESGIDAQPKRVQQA

[2] = target: Shiga toxin 2 (Escherichia coli O157:H7) (UniProt P09385+P09386); test: E. coli 0.157:H7 Shiga Toxin SOP - stx2 screening assay; type: functional; design: scale not given: direction of the effect not stated beside the values; settings: 30 µM

Structure (SMILES) | Percent Effect [1] [%] | Percent Effect [2] [%]
O=C1CCCN1Cc1ncn2c1CN(C(=O)c1cccc(F)c1)CCC2 | -3.2 | 3.75
Cc1cccc(CN2CC3(CCNCC3)OCC2=O)n1 | 5.56 | 5.99
O=C(Nc1cn[nH]c1)c1ccc(O)nc1 | -1.37 | 30.3
CC(=O)NCC(=O)N1CCC2(CC1)CN(c1cccnc1)C(=O)CO2 | 2.37 | -4.09
COc1ccc(CCC(=O)Nc2cccnc2N2CCCC2)cc1Br | -3.21 | 28.3
CC(C)(C)C(=O)NCCC(=O)NS(=O)(=O)c1ccc2c(c1)OCCO2 | -10.1 | 0.645
Cc1cnn(CC2CCCN2CC(=O)N(C)CCC#N)c1 (stereo not given) | -0.546 | -11.9
Cc1ccc(S(=O)(=O)N2CCOc3ccccc32)cc1C(N)=O | 0.611 | -48.3
O=C1COc2ccc(C(=O)NS(=O)(=O)c3ccc(F)cc3F)cc2N1 | 0.0843 | 17.8
CN(CCCc1ccccc1)Cc1nc2c(cnn2C)c(=O)[nH]1 | 1.38 | 28.4
CC[C@@H]1N(CC2CC2)CCC[C@]12CCC(=O)N2CCOC | -4.31 | -1.83
CCn1cnnc1C1CCN(C(=O)c2cc3c(s2)CCC3)CC1 | -5.31 | -11.1
CN1[C@H](CN2CCCC2)C[C@@H]2CN(C(=O)c3cccn3C)CC[C@@H]21 | 2.46 | -2.89
O=C(CCc1cccs1)N1CCC(Nc2cccnn2)CC1 | -2.47 | -26.6
O=C(c1ccco1)N1CCOCC2(CCN(C3CCOCC3)C2)C1 (stereo not given) | 8.62 | -31.1
COC(=O)C1CCN(C(=O)c2ccc(N(C)S(C)(=O)=O)c(C)c2)CC1 | -4.11 | -5.54
CSc1ccccc1CN1CCn2nc(CNC(C)=O)cc2C1 | 6.15 | -66.1
Cc1[nH]ncc1C(=O)N1CCCC(n2cncn2)C1 (stereo not given) | 1.7 | 22.7
COc1cccc(CN2CCCCCC2c2cccc(C)c2)c1O (stereo not given) | -0.481 | -68.7
Cc1ccc(NC(=O)NCCCc2n[nH]c(N)c2C#N)cc1 | 1.26 | -18.4
Cc1noc(C)c1CCC(=O)N1CCN(CCn2cccn2)CC1 | -5.26 | -11.4
CC(C)(C)C(=O)NCCc1ccn(-c2ccccc2)n1 | -7.82 | -32.2
CC(C)c1nc(CC(=O)N2CCCC(n3cncn3)C2)cs1 (stereo not given) | -4.06 | -31
Cc1[nH]ccc1C(=O)N1CCC(c2nnc(Cn3cccn3)n2C)CC1 | -2.14 | -9.29
COc1cccc(CN2CCC3(CCN(C(=O)[C@H]4CCCO4)CC3)C2)c1 | 2.09 | -47.5

Structure (SMILES) | Percent Effect [1] [%] | Percent Effect [2] [%]
Cn1ccc(C(=O)N2CCC(Cc3cnc4[nH]ccc4c3)CC2)n1 | 0.283 | 19.7
COCC(=O)N1CCC(c2cccc(Cc3ccc(F)cc3)n2)CC1 | 1.18 | -10.6
COCC1CCN(C(=O)c2cccc(S(=O)(=O)NC3CCCC3)c2)C1 (stereo not given) | -0.437 | -4.97
CC(C)c1noc(C(C)N2CCN(CCN3CCCC3=O)CC2)n1 (stereo not given) | 1.45 | 17.6
CC1c2ncc(CN3CCN(C)CC3)n2CCN1CC1CC1 (stereo not given) | 0.815 | -23.1
O=C(CCc1nccs1)N1CCN(c2ncccn2)CC1 | -0.577 | 11.5
CC1CCCN(CCNC(=O)c2cncnc2C(C)C)C1 (stereo not given) | 0.418 | -17.1
O=C(NCCn1ccnc1)N1CCN(Cc2cccs2)CC1 | 0.0694 | -34.2
CN(C)CC(=O)N1CCOCC2(C1)CN(c1ccccc1)C(=O)CO2 (stereo not given) | 3.93 | -23.2
CC(C)(C)c1ncc2c(n1)CN(C(=O)c1ccncc1)C2 | 2.51 | -10.4
CCc1nnc(CNCC2CCN(CC(O)c3ccccc3)CC2)o1 (stereo not given) | -2.95 | -40.8
c1ccc(CCCN2CC(n3cccn3)C2)cc1 | -4.05 | -12.1
CCS(=O)(=O)N(C)C(=O)c1cc(C)n(-c2cccc(OC)c2)c1C | -6.83 | -4.96
O=C(c1cc[nH]n1)N1CCCC1C1CCN(Cc2ccccc2)CC1 (stereo not given) | 6.59 | -28.1
Cc1cc(C)n(CC2CCCN2C(=O)c2ccc3[nH]nnc3c2)n1 (stereo not given) | 3.71 | -26.6
Cc1[nH]ccc1C(=O)N1CCCC(c2nccn2Cc2cscn2)C1 (stereo not given) | -2.28 | 4.58
NC(=O)C1CCN(Cn2nc(-c3ccc(F)cc3)oc2=O)CC1 | 4.96 | -69.6
Cc1cccc(-c2nc(CN3CCc4c(ncn4C)C3)no2)c1 | 1.91 | 4.04
Cc1nc(C)n(C2CCCN(C(=O)c3ccc(F)cc3F)C2)n1 (stereo not given) | -6.88 | 1.49
CCc1ccc(C(=O)Nc2ccc(CC3CC(=O)NC3=O)cc2)cc1 (stereo not given) | 7.7 | -36.3
OCC1CCCN1c1cc(NCCNc2ccccn2)ncn1 (stereo not given) | 8.62 | -85.7
CCc1nccn1-c1cncc(C2CCCN2Cc2cccnc2)n1 (stereo not given) | 5.87 | -37.2
O=C(c1ccccn1)N1CCn2cnc(COCC3CC3)c2C1 | 1.82 | -5.26
CCc1noc(C(C)N2CCC(C(=O)Nc3cnn(CC)c3)CC2)n1 (stereo not given) | -3.65 | -12.4
C=C(C)C(=O)N1CCC(C(=O)c2cc(C)cnc2N)CC1 | -5.78 | -12

Structure (SMILES) | Percent Effect [1] [%] | Percent Effect [2] [%]
CS(=O)(=O)N[C@@H]1CCO[C@]2(CCN(C(=O)c3cnccn3)C2)C1 | 4.35 | 3.82
O=C(NCCCO)C1CC(=O)N(c2n[nH]c3cccc(F)c23)C1 (stereo not given) | 0.29 | -34.7
O=C(NCCN1CCOCC1)NCC(O)c1cccc(F)c1 (stereo not given) | 2.52 | 4.91
CCS(=O)(=O)CC(=O)NC(c1ccc(F)cc1)C1CCCC1 (stereo not given) | -3.77 | -1.68
OC(COc1ccccc1)CN1CCC(c2ccn[nH]2)CC1 (stereo not given) | -0.6 | -7.22
CC(=O)N(Cc1ncc(C(C)C)o1)C1CCN(Cc2ncc[nH]2)C1 (stereo not given) | 5.3 | 10.9
O=C(O)c1cc(-c2cccnc2)cc(S(=O)(=O)N2CCCCCC2)c1 | -3.5 | 11.4
O=C(NC1=NCCCN1c1ccc(Cl)cc1)c1cccc(Cl)c1 | 8.32 | -69.6
c1ccc(CN2CC[C@@H]3O[C@@H](COCC4CCOCC4)CC[C@@H]32)nc1 | 7.81 | -21.9
O=C([C@H]1COC[C@H]2CN(C3CCCC3)C[C@H]21)N1CCCCO1 | 5.94 | -2.98
Cc1csc([C@@H]2C[C@@H]3CCN(C(=O)c4ccnnc4)C[C@H]3O2)n1 | -2.11 | -6.67
O=C([C@H]1CCCO1)N1CC[C@H](O)[C@@H]1Cc1ccncc1 | -1.01 | 1.58
CCc1nc(C2CCCN(C(=O)c3cn(C)nc3C)C2)no1 (stereo not given) | -7.17 | -20.7
O=C1CCCCN1Cc1cccc(NC(=O)N2CCSCC2)c1 | -4.71 | -1.06
CC(CCc1ccccc1)NC(=O)Nc1cnn(CC(N)=O)c1 (stereo not given) | 2.84 | -44.2
COc1ccccc1CCN(C)C(=O)NC(C)c1nncn1C (stereo not given) | -4.13 | 1.17
c1cnnc(N2CCCC2CNCc2cc[nH]n2)c1 (stereo not given) | -3.63 | -20
O=C(COCc1ccccc1Cl)N1CCCC(n2cccn2)C1 (stereo not given) | -1.04 | 20
Cc1cc(C)c(CNC(=O)N2CCN(c3cnccn3)CC2)c(=O)[nH]1 | -0.167 | 9.86
Cc1nc(CCCNC(=O)C2CC(=O)N(C3CC3)C2)sc1C (stereo not given) | 3.67 | -28.3
O=C(NCCOCC(F)(F)F)c1ccc(-c2ccco2)[nH]c1=O | 0.409 | 20.7
CCn1ccnc1CN(C)CC1CCCN1c1cccnn1 (stereo not given) | 7.69 | -26.1
CC1CCCN(Cc2csc(-c3ncccn3)n2)CC1 (stereo not given) | -2.94 | -26.7
c1nc(COCC2CC2)c2n1CCCN(CC1CC1)C2 | -0.611 | -11.2
CN(Cc1ccsc1)C(=O)c1cccc(NS(C)(=O)=O)c1 | -4.16 | -32.9

Structure (SMILES) | Percent Effect [1] [%] | Percent Effect [2] [%]
CNS(=O)(=O)Cc1ccc(CNc2cncc(-n3cccn3)n2)cc1 | -0.637 | -15.6
CCC(CNC(=O)c1cc(OC)ccc1Br)N1CCc2ccccc2C1 (stereo not given) | 4.47 | 9.68
CS(=O)(=O)NC1CCCN(C(=O)NCc2cccnc2)C1 (stereo not given) | -0.548 | 26.7
Cc1nc(CN2C[C@@H]3CN(C(=O)c4cccn4C)C[C@@H]3C2=O)cs1 | -0.382 | -4.43
COc1ccc(CN2CCn3cc(Cn4cccn4)nc3C2)cc1 | 6.63 | -37.1
CCc1nccn1C1CCCN(C(=O)Cc2cn3ccccc3n2)C1 (stereo not given) | 0.0146 | -20.4
Cc1ccc(CN2CCCC23CCN(S(=O)(=O)c2ccccc2)C3)o1 (stereo not given) | 4.14 | 3.29
Cc1oncc1C(=O)NCc1cc(=O)n2c(n1)CN(C)CCC2 | 16 | -2
CNC(=O)C1CCC(NC(=O)N(C)Cc2c(C)noc2C)CC1 (stereo not given) | -3.01 | 14.3
Cc1ncc2c(n1)CCN(C(=O)Cc1c(C)noc1C)C2 | -2.87 | -13.9
CN1CCCC1CNC(=O)c1nnn(-c2ccc(F)cc2)c1C1CC1 (stereo not given) | 3.7 | -26
CCc1nnc2n1CCN(Cc1csc(-c3ccsc3)n1)C2 | 1.89 | -7.29
Cn1c(CNc2c(F)cccc2-n2cccn2)cc(=O)n(C)c1=O | -0.864 | 0.236
CC(NC(=O)c1cccs1)C(=O)NCc1ccccc1CN1CCCC1 (stereo not given) | -4.19 | -31.6
Cc1nc(NC(=O)CNC(=O)c2c(F)cccc2Cl)n[nH]1 | 6.53 | 3.62
COc1cccc(N2CCN(C(=O)C(O)c3cccc(Cl)c3)CC2=O)c1 (stereo not given) | 0.569 | -24.2
N#Cc1cccnc1NCCNC(=O)N1CCCC(C(F)(F)F)C1 (stereo not given) | -0.524 | -17.9
c1ccc(Cn2cc3c(n2)C(CNCc2ccco2)OCC3)nc1 (stereo not given) | 6.18 | -26.1
Cc1cccc(-c2nc(CN3CCCCC3Cn3cncn3)no2)c1 (stereo not given) | -2.9 | 15.3
Cc1cnn(CC2CN(c3cnc4ccccc4n3)CCO2)c1 (stereo not given) | -11.1 | -0.837
CS(=O)(=O)N[C@@H]1CCO[C@]2(CCN(C(=O)C3=CCCC3)C2)C1 | 3.41 | -0.907
CN(C)CCOCC1CN(Cc2ccsc2)Cc2ccnn2C1 (stereo not given) | -0.625 | 3.55
Cc1cn(CC(=O)NC2CCN(S(C)(=O)=O)CC2)c2ccccc12 | 2.86 | -10.4
CN1C(=O)C(C)(C)COc2cc(NS(=O)(=O)c3ccccc3)ccc21 | -5.61 | 8.93
Cn1cccc1C(=O)N1CCN(CC2CC2)c2ncccc2C1 | 2.01 | -11.1
